# The list is not random: actives were taken first. Their share in the collection is about 3%.
# SENP7 block – blocks the human protease SENP7; inhibition, % at 5 µM; AID 434973; recombinant SENP7, Z-RLRGG-aminoluciferin luminescence, 40 min; 330,000 compounds, 1.5% hits;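 active = inhibition above about 50% at the single test dose, limit read from the data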;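 note: plate controls were DMSO with enzyme for no effect and no enzyme buffer wells for full effect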
# Target sequence (Q9BQF6 706-1050 limits assumed): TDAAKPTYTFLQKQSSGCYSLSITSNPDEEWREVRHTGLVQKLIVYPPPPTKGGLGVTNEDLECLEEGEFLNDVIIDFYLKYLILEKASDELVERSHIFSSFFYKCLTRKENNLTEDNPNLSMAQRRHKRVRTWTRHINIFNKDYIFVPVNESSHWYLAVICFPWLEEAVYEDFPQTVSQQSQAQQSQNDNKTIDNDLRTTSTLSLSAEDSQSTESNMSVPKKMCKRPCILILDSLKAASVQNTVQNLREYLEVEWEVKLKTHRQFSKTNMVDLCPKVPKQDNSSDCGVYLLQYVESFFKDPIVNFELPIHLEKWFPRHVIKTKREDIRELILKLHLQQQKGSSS
# SENP8 block-1 – inhibitors of human SENP8 protease. purified SENP8, Z-RLRGG-aminoluciferin cleavage, luminescence. inhibition, % at 10 µM. 330,000 compounds, 1.2% hits. AID 2540; in the data active = inhibition above about 50%
# Target sequence (Q96LD8 whole entry, looked up): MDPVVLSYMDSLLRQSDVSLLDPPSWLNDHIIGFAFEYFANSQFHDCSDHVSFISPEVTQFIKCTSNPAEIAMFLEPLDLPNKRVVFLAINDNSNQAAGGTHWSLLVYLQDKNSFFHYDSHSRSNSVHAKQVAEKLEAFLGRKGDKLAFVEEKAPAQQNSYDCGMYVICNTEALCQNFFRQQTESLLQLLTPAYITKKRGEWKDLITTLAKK
# SENP6 block – inhibitors of human SENP6 protease; Q9GZR1; Recombinant SENP6 catalytic domain, aminoluciferin luminescence; inhibition, % at 10 µM; 330,000 compounds, 1.8% hits; AID 2599;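 active = inhibition above about 50% at the single tested dose, limit read from the data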;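 note: plate controls were DMSO wells with enzyme for no effect and DMSO wells lacking enzyme for full effect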
# SENP8 block-2 – SENP8 (human) protease inhibition | 360,000 compounds, 0.64% hits | recombinant SENP8, Nedd8 substrate fluorescence | Q96LD8 | inhibition, % at 20 µM | AID 602440; in the data active = inhibition mostly above about 40%, no sharp cut-off; inactive = mostly below about 27%
# PPC-1+TRAIL kill – compounds killing PPC-1 cancer cells with TRAIL present (potentiator screen, no TRAIL-free arm) | PPC-1 cells + TRAIL, ATPLite viability luminescence | cell killing (% activity), % at 4 µM or 5 µM | 220,000 compounds, 0.41% hits;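 active = cell killing above 50% in the first pass at 4 µM, then a duplicate retest at 5 µM averaging 50% or more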;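 note: plate controls were cells with TRAIL plus DMSO for no effect and medium-only wells lacking cells for full effect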
# C8 TRAIL sens – caspase-8 TRAIL sensitization; NB7+C8 cells + TRAIL, ATPlite viability luminescence; inhibition (viability loss, TRAIL sensitization), % at 10 µM; 360,000 compounds, 1% hits; AID 624354;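 active = compounds causing at least 50% loss of cell viability in the single-dose screen, relative to plate controls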
# PPC1 cytotox – kills PPC-1 cells; shares compounds with PPC-1+TRAIL kill; 1,200 compounds, 50% hits; cytotoxicity, % at 5 µM; AID 1447; PPC-1 viability, ATPlite luminescence, overnight;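 active = reconfirmed compounds whose average cytotoxicity reaches 50% or more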;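 note: 0% = DMSO-treated cells and 100% = wells holding medium but no cells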
# An asterisk follows results filed as active; i = inactive; nt = not tested or not shown.
SMILES,SENP7 block,SENP8 block-1,SENP6 block,SENP8 block-2,PPC-1+TRAIL kill,C8 TRAIL sens,PPC1 cytotox
COc1ncccc1-c1nnn(-c2ccccc2Br)n1,-2.2,14.2,15.0,-2.2,nt,8.5,nt
NC(=S)Nc1cccc2cnccc12,4.7,0.5,1.9,-0.6,-13.1,-8.4,nt
CCOC(=O)N1CCN(C(=O)c2nc3ccccc3s2)CC1,0.5,1.9,-1.4,12.0,11.5,2.3,-0.6
Clc1nc2ccccc2cc1-c1nnn(-c2ccccc2)n1,33.1,8.2,7.5,-12.1,8.3,19.2,nt
COc1ccc(N2C(=O)C(Cl)=C(N3CCN(Cc4ccccc4)CC3)C2=O)cc1,nt,nt,nt,17.4,1.2,-8.2,nt
Cc1cccn2cc(-c3ccc(S(=O)(=O)N4CCCCC4)cc3)nc12,37.8,16.2,33.0,-361.1,nt,-6.4,nt
CC(C)(C)C(=O)Nc1cccc(-c2nc3ccccc3c(=O)o2)c1,-0.7,1.8,-4.5,0.6,52.1*,58.6*,53.0*
Cn1c(SCCC#N)nnc1-c1ccc(F)cc1,8.9,-2.4,-0.5,13.8,1.8,-18.3,nt
Cc1ccc2sc(NC(=O)CSc3nc(C)cc(C)c3C#N)nc2c1,-0.8,-4.8,2.7,-294.2,65.0*,69.8*,62.2*
CCOc1ccc(CCNC(=O)Cc2ccc(NC(=O)C3=C(C)OCCS3)cc2)cc1,-0.1,-6.8,7.2,13.9,nt,17.3,nt
COc1ccc(O)c(C(=O)CC(=O)c2ccc(F)cc2)c1,9.6,25.4,25.0,-223.3,79.5*,80.1*,75.4*
COC(=O)c1c(NC(=O)c2cccs2)sc2c1CCC(C)C2 (configuration not stated),-4.5,-6.8,-3.7,-395.7,-2.4,-0.2,nt
O=C(CC(=O)NC1CCCCC1)N/N=C/c1ccccc1[N+](=O)[O-],4.9,1.0,-4.5,5.2,nt,12.8,nt
Cc1csc(N/N=C/c2ccccn2)n1,83.5*,85.2*,87.0*,-5.0,39.1,72.5*,32.3
COc1ccc(Cl)cc1C(=O)OCC(=O)NCCNC(=O)COC(=O)c1cc(Cl)ccc1OC,-2.0,4.7,-11.6,0.8,nt,-15.2,nt
Cc1nnc(SCc2ccc(F)cc2)s1,-13.9,-12.0,-27.2,12.4,10.4,11.2,nt
O=C(C1CCCO1)N(c1cccc(Cl)c1)C1C=CS(=O)(=O)C1 (configuration not stated),-2.7,-2.3,-6.0,18.4,3.9,-6.5,12.1
Cn1ncc2cc3c(Nc4ccc(Cl)cc4)cccc3nc21,nt,nt,nt,-304.9,nt,1.1,nt
CC(=O)N(Cc1c(C)nn(-c2ccccc2)c1Cl)c1ccc(Cl)cc1,-1.2,3.3,-4.8,17.8,-8.2,6.6,nt
CC(O)C(NS(=O)(=O)c1ccc(Cl)cc1)C(=O)OCCOc1ccc(F)cc1 (configuration not stated),nt,nt,nt,2.6,nt,2.2,nt
COc1ccccc1N1CCN(C2CCCN(C(=O)CCc3ccccn3)C2)CC1 (configuration not stated),5.4,6.9,10.8,-7.1,nt,-13.8,nt
CC(C)CCNS(=O)(=O)c1ccc(-c2ccc(S(=O)(=O)NCCC(C)C)cc2)cc1,-1.5,-1.6,-38.8,6.6,4.3,0.2,nt
Cc1c(NC(=O)COc2c(F)c(F)c(F)c(F)c2F)c(=O)n(-c2ccccc2)n1C,4.2,0.4,-15.1,5.3,nt,-6.4,nt
CCc1ccc(Nc2nnc(SCC(=O)N(C)C3CCS(=O)(=O)C3)s2)cc1 (configuration not stated),7.0,-4.2,-16.9,17.2,70.3*,70.5*,67.6*
COc1ccc(Cl)cc1NC(=O)N1CCN(S(C)(=O)=O)CC1,-0.9,5.0,-15.9,15.8,5.2,9.8,-9.3
SMILES,SENP7 block,SENP8 block-1,SENP6 block,SENP8 block-2,PPC-1+TRAIL kill,C8 TRAIL sens,PPC1 cytotox
COc1ccc(/C=C2\CCC(C3CCCC3)C2=O)c(OC)c1 (configuration not stated),-6.6,-9.0,-12.3,18.0,nt,-8.3,nt
COc1ccc(OC)c(C(=O)/C=C/c2ccccc2C(F)(F)F)c1,4.6,1.7,-1.0,-11.9,-5.0,23.5,-1.7
COc1ccc(N2CCN(c3nc(=S)n(-c4ccccc4)c(C)c3C(C)=O)CC2)cc1,4.6,-2.6,-1.6,25.6,-7.4,21.7,7.8
Oc1ccccc1N=Nc1nc(-c2ccccc2)c(-c2ccccc2)[nH]1,9.1,4.2,-0.4,50.9*,20.9,-0.5,23.3
Cc1ccc(-c2cc(=O)c3cc(Cl)ccc3[nH]2)cc1,19.8,-21.0,-15.2,nt,64.7*,nt,60.3*
O=C(Nc1ccc(N2CCOCC2)cc1)c1csc([C@@H]2C[C@H](O)[C@@H](CO)O2)n1,nt,nt,nt,10.4,nt,32.4,nt
COc1ccc(-n2c(C)cc(/C=C3\C(=O)NN(c4ccccc4)C3=O)c2C)cc1,13.7,27.6,38.2,19.1,27.9,12.4,nt
O=S1(=O)NC(C2CC2c2ccccc2)CCO1 (configuration not stated),5.0,-2.9,-4.8,8.9,nt,11.9,nt
Fc1ccc2nc(Nc3nc4cc5c(cc4s3)OCO5)sc2c1,4.9,-17.5,-22.7,-394.6,10.6,15.1,nt
CCOC(=O)C1C(c2cc(OC)c(OC)c(OC)c2)NC(=S)NC1(O)C(F)(F)F (configuration not stated),-3.0,9.1,-9.8,8.9,4.9,-2.6,nt
Cc1nnc(SCC(=O)Nc2ccccc2NC(=O)CSc2nnc(C)s2)s1,9.7,0.2,2.8,12.7,23.8,3.8,nt
O=C(/C=C/c1ccccc1O)c1ccco1,-1.9,-9.5,6.9,9.4,nt,16.9,nt
C=CCn1c(-c2ccc(OC)cc2)nc2nc3ccccc3nc21,-1.5,3.0,-1.6,-258.9,-7.5,27.1,2.3
C[C@]12CC[C@H](O)CC1=CCC1C2CC[C@@]2(C)C1CC[C@@H]2NCc1ccccc1 (some centres not stated),nt,nt,nt,11.2,nt,-9.5,nt
Nc1cc(-c2nn[nH]n2)ccc1F,3.1,-1.9,-7.3,-1.9,7.2,-0.7,nt
Cc1occc1C(=O)Nc1nccs1,19.3,0.9,30.4,10.2,38.7,-17.2,nt
OCC[C@H]1C[C@H](O)[C@@H](O)[C@@]2(CCc3ccccc3O2)O1,1.1,1.6,3.1,4.2,nt,-5.7,nt
Fc1ccc(-c2cnn3c(-c4ccncc4)ccnc23)cc1,36.6,39.2,-1.6,16.3,29.6,54.3*,20.5
CCCCCc1ccc(OCCCC[n+]2ccc(C)cc2)c(CCCCC)c1,5.7,-13.3,-40.2,15.0,26.7,46.3,9.4
O=C(CCl)N=c1sccn1Cc1cccc2ccccc12,nt,nt,nt,6.0,97.1*,95.3*,97.7*
O=Nc1c2cc(-c3ccccc3)[nH]nc-2c2ccccc12,nt,nt,nt,13.9,73.5*,72.0*,74.9*
Cc1ccc2c(Cl)c(C(=O)Nc3cc(C)on3)sc2c1,27.4,-12.6,-3.0,14.4,-7.2,0.3,nt
COC(=O)C1(C)NC(c2cccc(C)c2)C2C(=O)N(c3ccccc3)C(=O)C21 (configuration not stated),nt,nt,nt,12.2,nt,-3.7,nt
CC(C)OCCCn1c(SCC(=O)Nc2ccccc2C(F)(F)F)nc2nccnc2c1=O,3.5,-6.2,3.6,0.3,nt,-0.6,nt
CCN(CC)S(=O)(=O)c1cc(C)ccc1NC(=S)Nc1cccnc1,-2.7,3.4,13.2,-11.6,8.5,8.3,nt

# From PubChem BioAssay
